Experiments:
[1] = tested on: Falciformispora senegalensis CBS197.79; assay: growth relative to untreated control; higher = less inhibition, active = 20 or less
How it was run: (§1)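 Hyphal fragments of M. mycetomatis MM55 or F. senegalensis CBS197.79 were suspended in colourless RPMI 1640 with L-glutamine and MOPS at 68–72% transmission at 660 nm. They were exposed in 96-well plates to compound at 100 or 25 µM for 7 days at 37 °C. Viability was read with MTS (2 h, 490 nm) or resazurin (600 nm). Growth is metabolic activity relative to the untreated growth control, both corrected with a medium-plus-dye blank.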

[2] = tested on: Madurella mycetomatis MM55; assay: as above
How it was run: as §1

Measured: growth

CCOc1ccc(C=C2NCCc3cc(OCC)c(OCC)cc32)cc1OCC
inactive: [1]; 25 µM 112% | [1]; 100 µM 106% | [2]; 25 µM 73.2% | [2]; 100 µM 48%

CCCCc1oc2ccccc2c1C(=O)c1cc(I)c(OCCN(CC)CC)c(I)c1
inactive: [1]; 25 µM 101% | [1]; 100 µM 104% | [2]; 25 µM 78.3% | [2]; 100 µM 87.6%

Nc1nc(C2CC2)cn1CC(O)c1ccc(Cl)cc1Cl (centres undefined)
inactive: [1]; 25 µM 86% | [1]; 100 µM 73.7% | [2]; 25 µM 83.6% | [2]; 100 µM 83.2%

NC1CCc2nc(-c3cccnc3)nc(Nc3ccc(C(F)(F)F)cc3)c2C1 (centres undefined)
active: [1]; 100 µM 13.8% | [2]; 100 µM 5.34%
inactive: [1]; 25 µM 102% | [2]; 25 µM 71.4%

CCOc1cc([C@@H](CS(C)(=O)=O)N2C(=O)c3cccc(NC(C)=O)c3C2=O)ccc1OC
inactive: [1]; 25 µM 99.4% | [1]; 100 µM 99.6% | [2]; 25 µM 98.3% | [2]; 100 µM 90.4%

C[C@H](NC(=O)c1cc2nc(C(F)(F)F)ccc2[nH]1)c1ccccc1
inactive: [1]; 25 µM 88.2% | [1]; 100 µM 95.9% | [2]; 25 µM 86.1% | [2]; 100 µM 56.8%

Reference: the supplement of paper PMC11172423
